The values that follow come from PubChem BioAssay (NCATS).

Results filed as inconclusive are left out. A call without a number means that no potency is given here. Activity calls are given as the source filed them. Unless noted, calls come from the whole dose curve; as a rule, active = well fitted curve in the direction sought with a large enough effect; inconclusive = small, poorly fitted or top-dose-only effect, or another doubt; inactive = no such curve, though single readings can be large; an effect the other way counts as inactive or inconclusive.

In experiment [1] the target is Alpha-galactosidase (Coffea arabica) (UniProt Q42656). Briefly: Counterscreen for Glucocerebrosidase Inhibitors: qHTS Assay for Coffee Bean alpha-Galactosidase at pH 4.5 (AID 957). Note: series mostly up to about 77 µM. In outline:
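Fluorogenic read-out: 4-methylumbelliferone at Ex 365/Em 440 nm after NaOH/glycine stop (pH 10). Enzyme 2 nM, 4-MU-alpha-galactoside 80 uM, citrate buffer pH 4.5, 20 min RT; normalized to no-enzyme and enzyme controls.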
Background: A counterscreen serves to expose hits that act by an unwanted route or on another target.

Experiment [2] shares this target. Briefly: Counterscreen for Glucocerebrosidase Inhibitors: qHTS Assay for Coffee Bean alpha-Galactosidase at pH 5.9 (AID 998). In short, it runs like this:
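In 50 mM citric acid pH 5.9 with 0.005% Tween-20, coffee bean enzyme hydrolyses 80 uM 4-MU alpha-D-galactopyranoside over 20 min at RT. Activity is normalized to controls; AC50 comes from Hill-modelled concentration-response data.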

Experiment [3] in a line: Validation screen for inhibitors of Lassa infection (AID 463096; calls by dose curve).

Sequence of Alpha-galactosidase (Coffea arabica) (Q42656 whole entry, looked up): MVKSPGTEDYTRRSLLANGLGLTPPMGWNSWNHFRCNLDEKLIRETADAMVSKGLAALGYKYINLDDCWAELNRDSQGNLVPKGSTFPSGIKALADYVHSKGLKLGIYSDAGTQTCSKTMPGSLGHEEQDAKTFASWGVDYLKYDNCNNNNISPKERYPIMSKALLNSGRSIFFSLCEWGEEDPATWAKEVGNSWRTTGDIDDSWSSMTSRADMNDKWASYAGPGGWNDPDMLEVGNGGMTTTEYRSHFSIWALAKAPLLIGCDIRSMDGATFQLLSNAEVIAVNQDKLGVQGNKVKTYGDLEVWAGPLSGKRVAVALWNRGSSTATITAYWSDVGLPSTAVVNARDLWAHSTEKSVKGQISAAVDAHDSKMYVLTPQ

Regarding `Nc1ncnc2c1c(-c1ccc(Oc3ccccc3)cc1)cn2C1CCCC1`, the compound was classed as inactive in experiment [1] and in experiment [2]. The Potency entry in experiment [3] was “inactive”.

In the case of `COc1[nH]c2ccc(F)cc2c1C(=O)OCC1CCN(CCNS(C)(=O)=O)CC1`, the call in experiment [1] and in experiment [2] was inactive. The Potency result in experiment [3] is “inactive”.

Regarding `CC(=O)NCCc1ccc(O)c(O)c1`, the compound was classed as inactive in experiment [1] and in experiment [2]. In addition, the Potency result in experiment [3] was “inactive”.

Turning to `CCCCN1CCC(COC(=O)c2cc(Cl)c(N)c3c2OCCO3)CC1`, the compound was called inactive in experiment [1] and in experiment [2]. Moreover, the Potency entry in experiment [3] is “inactive”.

In the case of `O=c1[nH]c(=O)n([C@H]2C[C@H](O)[C@@H](CO)O2)cc1/C=C/Br`, the Potency result in experiment [3] is “inactive”.

In the case of `COc1ccccc1NC(=O)Nc1nc(-c2cccnc2)nc2ccccc12`, the compound was called inactive in experiment [1] and in experiment [2]. The Potency entry in experiment [3] was “inactive”.

As for `O=C(Nc1cc(C(=O)Nc2ccc(S(=O)(=O)O)cc2S(=O)(=O)O)cc(C(=O)Nc2ccc(S(=O)(=O)O)cc2S(=O)(=O)O)c1)Nc1cc(C(=O)Nc2ccc(S(=O)(=O)O)cc2S(=O)(=O)O)cc(C(=O)Nc2ccc(S(=O)(=O)O)cc2S(=O)(=O)O)c1`, the compound was classed as inactive in experiment [1] and in experiment [2]. In addition, in experiment [3], the Potency entry is “inactive”.
